HCV inh: qHTS Assay for Inhibitors of Hepatitis C Virus (HCV) | Huh7.5.1 HCVcc-Cre infection, luciferase reporter, 44 h | Potency, µM (doses to about 41.8 µM), inactives show at the highest dose activity change, negative = inhibition, most hits filed as inhibitors | 340,000 tested, 3.4% active | AID 651820, 2012; note: potency is the fitted concentration of half-maximal effect
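After 44 h co-culture of compound, cells and HCVcc-Cre (~0.5 moi), substrate is added for 15 min at room temperature and luciferase measured over 15 sec. Cells were seeded at 1,000/well and pre-cultured 4 h.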
Pf growth 48h: Primary qHTS for delayed death inhibitors of the malarial parasite plastid, 48 hour incubation | P. falciparum luciferase growth in erythrocytes, 48 h | Potency, µM (doses to about 28.7 µM), inactives show at the top dose activity change, negative = inhibition, actives largely listed as inhibitors | 310,000 tested, 5.9% active; note: potency is the fitted concentration of half-maximal effect
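Compounds are pin-transferred into medium, infected erythrocytes (2% hematocrit, 0.1% parasitemia final) are added, and plates sit one parasite generation at 37 C in 5% CO2. Detection reagent is then added and luminescence measured.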
LASV entry inh: qHTS for Inhibitors of binding or entry into cells for Lassa Virus; 300,000 tested, 1.2% active; Potency, µM (top dose mostly 37.9 µM), without a hit: top-dose activity change, negative = inhibition, actives largely listed as inhibitors; Lassa virus pseudotype entry inhibition, cell reporter; calls by dose curve; tested in HEK293 cells; note: potency is the fitted concentration of half-maximal effect; nearly all actives have a fitted effect of over 50% in size
HCMV inh: qHTS Assay for inhibitors of the human cytomegalovirus (HCMV); HFF cells, HCMV-luciferase reporter, 72 h; stronger effect = lower value; activity change, negative = inhibition, % at 57.5 µM; 410,000 tested, 4.5% active; AID 1259415, 2018; in the data active = activity change below about -60%; inconclusive = no clear call, values can overlap the other calls; inactive = above about -39%
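Human foreskin fibroblasts infected with luciferase-reporter HCMV at MOI 1 PFU/cell, compounds at two doses. Luciferase measured 72 h post infection; normalized to buffer-only basal and Salinomycin (10uM) controls.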
Pf growth 96h: Primary qHTS for delayed death inhibitors of the malarial parasite plastid, 96 hour incubation; P. falciparum luciferase reporter growth, 96 h; Potency, µM (highest dose often 28.7 µM), without a hit: at the highest dose activity change, negative = inhibition, hits mostly inhibitors; 320,000 tested, 6.9% active; AID 504834, 2011; note: potency is the fitted concentration of half-maximal effect
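Infected RBCs, 2% Hct / 0.05% parasitemia final; luciferase-reporter P. falciparum; cpd 96 h, 37 C, 5% CO2; luciferase detection reagent; luminescence.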
Marburg entry inh: qHTS for inhibitors of binding or entry into cells for Marburg Virus | Marburg virus pseudotyped entry inhibition, cell reporter | Potency, µM (top dose mostly 37.8 µM), for the others: at the top dose activity change, negative = inhibition, hits mostly inhibitors | 300,000 tested, 1.8% active | AID 540276, 2011; calls by dose curve; tested in HEK293 cells; note: potency is the fitted concentration of half-maximal effect
Active calls of the source: *; ? = inconclusive; · = no result shown; ! = not confirmed by another sample; [ ] = dose if it differs, or a comment. Rows were chosen to be rich in hits. Some 14% of all compounds tested hit in one or more screens of this group. Unless noted, calls come from the whole dose curve; as a rule, active = well fitted inhibition curve with a large enough effect; inconclusive = small, poorly fitted or top-dose-only effect, or another doubt; inactive = no such curve, though single readings can be large or run the other way. % is set by controls: 0 for no effect and ±100 for the full control effect.

SMILES | HCV inh | Pf growth 48h | LASV entry inh | HCMV inh | Pf growth 96h | Marburg entry inh
Brc1ccccc1CNCCc1ccc2c(c1)OCO2 | -5% | 58% | ? | 45 | 12µM* | ?
COc1ccc(CCNC(=O)C(=O)NCC(c2ccco2)S(=O)(=O)c2ccccc2)cc1 (stereo not drawn) | · | · | 0%[46.1 µM] | 34 | · | ·
CCCCOc1ccc(CN=C(N)N)cc1Cl | 10µM* | ? | · | -20 | ? | ·
Cc1ccc(Oc2nnc(-c3cccs3)c3ccccc23)cc1C | -7% | ? | -16% | -62* | ? | ?
CN1CCc2nc3sc(C#N)c(N)c3c(-c3cccs3)c2C1 | ? | 13µM* | 8% | -28 | · | 19%
Cc1ccc(-n2nc(C)c3c(C)cc(=O)n(CC(=O)Nc4cccc(C)c4C)c32)cc1 | · | · | 4%[46.1 µM] | 0 | · | ·
Cn1c2c(c3ccccc31)CCN1CCC[C@]21c1ccccc1 | ? | 1%[0.00184 µM] | · | 68 | 8.3µM* | ·
Cc1ccnc(-n2c(C)cc(/C=N/NC(=O)COc3cccc4cccnc34)c2C)c1 | -18% | -19% | 7% | ? | -11% | -7%
Cc1ccc(Sc2c(CO)c(-c3ccccc3)nn2C)cc1 | ? | ? | ? | -83* | 2% | ?
COc1cccc(CC2(CO)CCCN(Cc3cc4ccccc4[nH]3)C2)c1 (stereo not drawn) | -18% | ? | ? | 5 | ? | 4µM*
Cc1nn(CC(=O)N2CCN(C)CC2)c(=O)c2ccccc12 | 15% | 31% | 1% | -2 | 7.4µM* | 21%
COCCn1c(SCC(=O)Nc2cccc(S(N)(=O)=O)c2)nc2ccccc21 | 0% | · | -7% | 14 | ? | -26%
C[C@H](CO)N1C[C@H](C)[C@@H](CN(C)C(=O)c2ccc3c(c2)OCO3)Oc2cc(/C=C/c3ccccc3)ccc2S1(=O)=O | · | · | · | -62* | · | ·
Cc1c(-c2ccccc2)cnc2c(C)cccc12 | 11µM* | · | · | 9 | · | ·
CC(=O)c1c[nH]c(C(=O)NCC2CCCO2)c1 (stereo not drawn) | 1% | 11% | -4% | 32 | 46% | -1%
COC(=O)[C@@]12CCCCN1[C@H](c1ccc(-c3ccc(Cl)c(Cl)c3)c(OC)c1)[C@@H]1C(=O)N(C)C(=O)[C@@H]12 | -29% | · | · | 15 | · | ·
Oc1ccc(Nc2ncnc3scc(-c4ccccc4)c23)cc1 | 8.9µM* | -24% | ? | -64* | -14% | ?
Cc1ccn2c(NC(=O)C(C)(C)Oc3ccc(Cl)cc3)c(-c3cccs3)nc2c1 | ? | -22% | ? | -60* | 12µM* | ?
COc1ccccc1NC(=O)c1ccc(NC(=O)CN2CCCC2)cc1 | ? | 1% | 12%[46.1 µM] | -29 | 11% | -7%[46.1 µM]
Cc1nc2scc(-c3ccc(C(C)C)cc3)c2c(=O)n1N | -18% | -17% | 12% | -62* | -16% | ?
CCCCCn1c(CN2CCN(c3cccc(Cl)c3)CC2)nc2c1c(=O)n(C)c(=O)n2C | ? | ? | 7% | -39 | · | ?
CCc1ccc(NC(=O)Cn2c(=O)n(-c3ccc(Cl)c(Cl)c3)c(=O)c3c(C)c(C)sc32)cc1 | · | · | -22%[46.1 µM] | -13 | · | 12%[46.1 µM]
COc1ccccc1C(=O)Nc1ccnn1C1CCN(Cc2cnn(C)c2C)CC1 | -9% | -5% | ? | 12 | 6.6µM* | 1%
CCN1CCN(c2ccc(NC(C)=O)cc2Cl)CC1 | 4% | 0% | -14% | 29 | ? | 2%
Cn1cc(CN2CCC(n3nccc3NC(=O)c3ccc4c(c3)OCO4)CC2)cn1 | · | · | · | -16 | · | ·
SMILES | HCV inh | Pf growth 48h | LASV entry inh | HCMV inh | Pf growth 96h | Marburg entry inh
N#Cc1ccccc1S(=O)(=O)NC(=O)[C@H]1O[C@@H](n2cnc3c(N)ncnc32)[C@H](O)[C@@H]1O | · | · | · | -16 | · | ·
Cc1ccnc2c1ccc1ccccc12 | 15% | 11% | · | -6 | -24% | ·
C=CCn1c(=O)c(C(=O)NCc2ccccc2Cl)c(O)c2ccccc21 | ? | ? | · | -15 | 6% | ·
CCOC(=O)C1CCN(c2cc3c(cc2NC(=O)c2ccccc2)n(C)c(=O)n3C)CC1 | -25% | ? | · | 0 | ? | ·
COc1cc(C(=O)Nc2cccc(C(C)=O)c2)cc(OC)c1OC | -13% | -4% | · | 6 | 47% | ·
CCCC(C)C1(CC)C(=O)NC(=O)NC1=O (stereo not drawn) | · | -5% | · | · | 13% | ·
CN(C(=O)CCCN1C(=O)c2cccc3cccc(c23)C1=O)c1ccccc1 | ? | -9% | -11% | -62* | -9% | -9%[46.1 µM]
CC(=O)Nc1cccc(-c2ccnc3c2CC(C(=O)NCCN(C)C)O3)c1 (stereo not drawn) | · | · | · | 21 | · | ·
O=C(CCN1CCOCC1)Nc1cc(C(=O)Nc2ccc(Cl)cc2)ccc1N1CC2CC(C1)c1cccc(=O)n1C2 (stereo not drawn) | ? | 12µM* | -7%[46.1 µM] | -12 | ? | ?
CCCC[C@@H]1CNC(=O)C(=O)N1CCCC | · | · | · | -2 | · | ·
CCOc1c(Cl)cc(CNc2ccc(S(N)(=O)=O)cc2)cc1OC | 4% | 14% | ? | ? | -55% | 0%
Cc1cccc(C(=O)OCC(=O)N2CCN(C(=O)c3ccco3)CC2)c1O | -11% | · | ? | -8 | · | 3%[46.1 µM]
CCCCc1cc(=O)oc2cc(C)cc(OCC(=O)N3C[C@H]4C[C@@H](C3)c3cccc(=O)n3C4)c12 | -7% | 10µM* | · | 6 | ? | ·
COc1ccc(CNC(=O)c2cc3c(=O)n4cccc(C)c4nc3s2)cc1 | · | · | 13%[46.1 µM] | 20 | · | 1%[46.1 µM]
Cc1cccc(C(=O)Nc2ccc(NC(=O)Cc3ccc(Cl)cc3)cc2)c1 | 32% | 16% | 6% | -16 | 12µM* | 14%
Cc1ccc(C)c(NC(=O)CN(C)C(=O)c2ccc(-c3cccc(C(F)(F)F)c3)o2)c1 | -7% | 1.9µM* | -3% | ? | 1.3µM* | ?
COCCn1c(SCC(=O)NC2(C#N)CCCCC2)nc2ccccc2c1=O | 10% | -21% | · | 0 | 10% | ·
CCOC(=O)C(CCSC)Nc1nc(Cl)nc(Nc2ccc(Cl)cc2)n1 (stereo not drawn) | 0% | · | · | -6 | · | ·
